Laboratory results as given in PubChem BioAssay AID1159580 (chemical genetic matrix, 2015).
The campaign covered roughly 5,500 compounds. About 2,000 (36%) were called active. Not shown: some 18% with an inconclusive outcome. This is one part of the list. Unmarked numbers belong to inactive results. Rule as the data show it: active = normalized growth mostly below about 0.91 (no sharp cut-off); inconclusive = no clear call, values can overlap the other calls; inactive = mostly above about 0.92.

Test: chemical genetic growth profiling, strain panel (AID 1159580);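 also: tested at 20 µM; growth read once vehicle control cultures reached saturation at 30 °C; 1 = growth at the plate median or of vehicle wells; lower values mean less growth of the strain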
Conditions: growth OD
[1] = S. cerevisiae deletion strains, locus YAL013W, strain DEP1, hits give low values
[2] = S. cerevisiae deletion strains, locus YBR229C, strain ROT2, hits give low values
[3] = S. cerevisiae deletion strains, locus YCL061C, strain MRC1, hits give low values
[4] = S. cerevisiae deletion strains, locus YDL101C, strain DUN1, hits give low values
[5] = S. cerevisiae deletion strains, locus YDR150W, strain NUM1, hits give low values
[6] = S. cerevisiae deletion strains, locus YEL061C, strain CIN8, hits give low values
[7] = S. cerevisiae deletion strains, locus YGR078C, strain PAC10, hits give low values
[8] = S. cerevisiae deletion strains, locus YHR030C, strain SLT2, hits give low values
[9] = S. cerevisiae deletion strains, locus YHR087W, strain rtc3, hits give low values
[10] = S. cerevisiae deletion strains, locus YJR043C, strain POL32, hits give low values
[11] = S. cerevisiae deletion strains, locus YJR075W, strain HOC1, hits give low values
[12] = S. cerevisiae deletion strains, locus YLR039C, strain RIC1, hits give low values
[13] = S. cerevisiae deletion strains, locus YLR058C, strain SHM2 (second series), hits give low values
[14] = S. cerevisiae deletion strains, locus YLR085C, strain ARP6, hits give low values
[15] = S. cerevisiae deletion strains, locus YLR262C, strain YPT6, hits give low values
[16] = S. cerevisiae deletion strains, locus YML094W, strain GIM5, hits give low values
[17] = S. cerevisiae deletion strains, locus YMR219W, strain ESC1, hits give low values
[18] = S. cerevisiae deletion strains, locus YMR263W, strain SAP30, hits give low values
[19] = S. cerevisiae deletion strains, locus YNL128W, strain TEP1, hits give low values
[20] = S. cerevisiae deletion strains, locus YNL153C, strain GIM3, hits give low values
[21] = S. cerevisiae deletion strains, locus YNL298W, strain CLA4 (second series), hits give low values
[22] = S. cerevisiae deletion strains, locus YNL322C, strain KRE1, hits give low values
[23] = S. cerevisiae deletion strains, locus YNR030W, strain Alg12, hits give low values
[24] = S. cerevisiae deletion strains, locus YPL055C, strain LGE1, hits give low values
[25] = S. cerevisiae deletion strains, locus YPL241C, strain CIN2, hits give low values
[26] = S. cerevisiae deletion strains, locus YPR135W, strain CTF4, hits give low values
[27] = S. cerevisiae strains, strain wild type, hits give low values
[28] = S. cerevisiae deletion strains, locus YJL187C, strain SWE1, hits give low values
[29] = S. cerevisiae deletion strains, locus YKL190W, strain CNB1, hits give low values
[30] = S. cerevisiae deletion strains, locus YOL006C, strain TOP1, hits give low values
[31] = S. cerevisiae deletion strains, locus YGR229C, strain SMI1, hits give low values
[32] = S. cerevisiae deletion strains, locus YDL134C, strain PPH21, hits give low values

Cc1ccc(S(=O)(=O)N2CCC(C(c3ccccc3)c3ccccc3)CC2)cc1
normalized growth [1]: 0.998
normalized growth [2]: 0.989
normalized growth [3]: 0.963
normalized growth [4]: 0.975
normalized growth [5]: 0.948
normalized growth [6]: 0.994
normalized growth [7]: 0.972
normalized growth [8]: 0.971
normalized growth [9]: 1.05
normalized growth [10]: 1
normalized growth [11]: 1
normalized growth [12]: 0.97
normalized growth [13]: 1.01
normalized growth [14]: 0.989
normalized growth [15]: 0.989
normalized growth [16]: 1
normalized growth [17]: 0.993
normalized growth [18]: 0.994
normalized growth (S. cerevisiae deletion strains, locus YMR307W, strain GAS1, hits give low values): 1.24
normalized growth [19]: 0.969
normalized growth [20]: 0.988
normalized growth [21]: 0.971
normalized growth [22]: 0.999
normalized growth [23]: 1.01
normalized growth [24]: 1.06
normalized growth [25]: 0.986
normalized growth [26]: 0.986
normalized growth [27]: 0.974

CC(=O)Nc1ccc(S(=O)(=O)NCCCN2CCN(Cc3ccccc3)CC2)cc1Cl
normalized growth [1]: 0.993
normalized growth [2]: 1.01
normalized growth [3]: 0.999
normalized growth [4]: 0.952
normalized growth [5]: 0.924
normalized growth [6]: 1.04
normalized growth [7]: 0.983
normalized growth [8]: 1.03
normalized growth [9]: 1.02
normalized growth [28]: 1.01
normalized growth [10]: 0.992
normalized growth [11]: 1.01
normalized growth [29]: 0.993
normalized growth [12]: 0.992
normalized growth [13]: 1.01
normalized growth [14]: 1.02
normalized growth [15]: 1
normalized growth [16]: 1.01
normalized growth [17]: 0.996
normalized growth [18]: 0.944
normalized growth [19]: 0.986
normalized growth [20]: 0.994
normalized growth [21]: 0.969
normalized growth [22]: 0.999
normalized growth [23]: 0.99
normalized growth [30]: 1.02
normalized growth [24]: 0.915
normalized growth [25]: 1
normalized growth [26]: 0.926

O=C(Cc1ccccc1)NC1CCN(S(=O)(=O)c2ccc(Cl)cc2)CC1
normalized growth [1]: 1.01
normalized growth [2]: 1
normalized growth [3]: 0.992
normalized growth [4]: 1.01
normalized growth [5]: 0.996
normalized growth [6]: 1.01
normalized growth [7]: 0.98
normalized growth [31]: 0.992
normalized growth [8]: 0.973
normalized growth [9]: 1
normalized growth [10]: 0.985
normalized growth [11]: 0.962
normalized growth [29]: 0.994
normalized growth [12]: 1
normalized growth [13]: 0.993
normalized growth [14]: 1.01
normalized growth [15]: 1.01
normalized growth [16]: 1
normalized growth [17]: 0.999
normalized growth [18]: 0.992
normalized growth [20]: 0.982
normalized growth [21]: 1.03
normalized growth [22]: 0.998
normalized growth [23]: 1
normalized growth [30]: 1.02
normalized growth [24]: 0.986
normalized growth [25]: 1.03
normalized growth [26]: 0.971
normalized growth [27]: 1.01

Cc1ccc(S(=O)(=O)N2CCN(CCOc3ccccc3)CC2)cc1
normalized growth [1]: 1
normalized growth [2]: 0.994
normalized growth [3]: 0.982
normalized growth [4]: 0.992
normalized growth [32]: 1
normalized growth [5]: 0.961
normalized growth [6]: 0.972
normalized growth [7]: 0.993
normalized growth [31]: 0.99
normalized growth [8]: 0.896
normalized growth [9]: 0.995
normalized growth [28]: 0.995
normalized growth [10]: 1
normalized growth [11]: 0.984
normalized growth [12]: 0.828
normalized growth [13]: 0.987
normalized growth [14]: 0.966
normalized growth [15]: 0.701 (active)
normalized growth [16]: 0.944
normalized growth [17]: 0.985
normalized growth [19]: 0.997
normalized growth [20]: 0.989
normalized growth [21]: 0.96
normalized growth [22]: 0.997
normalized growth [23]: 0.967
normalized growth [24]: 0.953
normalized growth [25]: 0.982
normalized growth [26]: 0.99

Cc1ccc(S(=O)(=O)N2CCCCCC2)cc1
normalized growth [1]: 0.98
normalized growth [2]: 0.997
normalized growth [3]: 0.997
normalized growth [4]: 0.985
normalized growth [32]: 0.999
normalized growth [5]: 0.976
normalized growth [6]: 1.01
normalized growth [7]: 0.985
normalized growth [31]: 0.988
normalized growth [8]: 0.896
normalized growth [9]: 1.03
normalized growth [10]: 0.999
normalized growth [11]: 0.998
normalized growth [12]: 0.881
normalized growth [13]: 0.998
normalized growth [14]: 0.921
normalized growth [15]: 0.928
normalized growth [16]: 1.02
normalized growth [17]: 0.983
normalized growth [18]: 1
normalized growth [20]: 0.987
normalized growth [21]: 0.983
normalized growth [22]: 0.972
normalized growth [23]: 0.983
normalized growth [30]: 0.961
normalized growth [24]: 1.04
normalized growth [25]: 0.984
normalized growth [26]: 0.843
normalized growth [27]: 1

O=S(=O)(c1ccc(Cl)cc1)N1CCN(Cc2ccccc2)CC1
normalized growth [1]: 1.01
normalized growth [2]: 0.99
normalized growth [3]: 1.01
normalized growth [4]: 0.985
normalized growth [5]: 0.986
normalized growth [6]: 0.958
normalized growth [7]: 0.992
normalized growth [8]: 0.856
normalized growth [9]: 0.978
normalized growth [10]: 1.01
normalized growth [11]: 0.982
normalized growth [12]: 0.846
normalized growth [13]: 1
normalized growth [14]: 0.985
normalized growth [15]: 0.809 (active)
normalized growth [16]: 0.967
normalized growth [17]: 0.994
normalized growth [18]: 1.02
normalized growth [20]: 1
normalized growth [21]: 0.956
normalized growth [22]: 0.998
normalized growth [23]: 0.987
normalized growth [24]: 0.972
normalized growth [25]: 0.978
normalized growth [26]: 0.923
normalized growth [27]: 0.987
